# Source: PubChem BioAssay (NCATS)
# Results filed as inconclusive are left out. A call without a number means that no potency is given here. Active and inactive are the calls of the source. Unless noted, the call rests on the fitted dose curve.
# How the values were obtained:
# [1] = qHTS for Inhibitors of the Functional Ribonucleoprotein Complex (vRNP) of Lassa (LASV) Arenavirus: LASV Primary Screen - GLuc reporter signal (AID 1347082; calls by dose curve; tested in HEK293 reporter line; further: nearly all actives have a fitted effect of over 60% in size; further: potency means the concentration at half of the fitted maximal effect)
# [2] = qHTS for Inhibitors of the Functional Ribonucleoprotein Complex (vRNP) of Lassa (LASV) Arenavirus: Viability assay - alamar blue signal for LASV Primary Screen (AID 1347083; calls by dose curve; tested in HEK293 reporter line; further: nearly all actives have a fitted effect of over 80% in size; further: potency means the concentration at half of the fitted maximal effect)
# [3] = target: Nucleoprotein (Lymphocytic choriomeningitis virus (strain Armstrong)) (UniProt P09992); test: qHTS for Inhibitors of the Functional Ribonucleoprotein Complex (vRNP) of Lymphocytic Choriomeningitis Arenaviruses (LCMV): LCMV Primary Screen - GLuc reporter signal (AID 1347086); further: nearly all actives have a fitted effect of over 70% in size; further: potency means the concentration at half of the fitted maximal effect
# Sequence of Nucleoprotein (Lymphocytic choriomeningitis virus (strain Armstrong)) (P09992 whole entry, looked up): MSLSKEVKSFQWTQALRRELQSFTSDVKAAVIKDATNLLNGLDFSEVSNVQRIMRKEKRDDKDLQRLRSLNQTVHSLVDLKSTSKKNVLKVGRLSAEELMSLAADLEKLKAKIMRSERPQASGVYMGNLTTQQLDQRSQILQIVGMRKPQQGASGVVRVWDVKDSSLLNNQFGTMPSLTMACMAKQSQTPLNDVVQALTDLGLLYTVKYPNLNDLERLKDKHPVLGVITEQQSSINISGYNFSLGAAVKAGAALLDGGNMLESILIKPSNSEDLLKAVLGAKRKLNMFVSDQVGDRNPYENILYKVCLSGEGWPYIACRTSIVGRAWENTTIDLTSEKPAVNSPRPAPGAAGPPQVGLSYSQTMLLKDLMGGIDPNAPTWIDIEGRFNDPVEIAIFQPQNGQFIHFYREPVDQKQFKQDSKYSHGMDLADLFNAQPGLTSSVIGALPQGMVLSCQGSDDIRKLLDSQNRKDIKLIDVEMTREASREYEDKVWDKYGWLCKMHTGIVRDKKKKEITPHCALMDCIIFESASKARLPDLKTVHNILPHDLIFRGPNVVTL
# [4] = Primary qHTS for inhibitors of SARS-S pseudo-typed particle cell entry (AID 1479145); further: nearly all actives have a fitted effect of over 45% in size
# [5] = Primary qHTS for Huh7 cytotoxicity: counterscreen for inhibitors of MERS-S pseudotyped particle cell entry (AID 1479147); details: outcome: dose series up to 57.1 µM unless noted
# [6] = Primary qHTS for inhibitors of MERS-S pseudo-typed particle cell entry (AID 1479149); further: nearly all actives have a fitted effect of over 60% in size
# [7] = Primary qHTS for Vero E6 cytotoxicity: counterscreen for inhibitors of SARS-S pseudo-typed particle cell entry (AID 1479150); details: outcome: dose series up to 57.1 µM unless noted
# [8] = Cytotoxicity counterscreen for inhibitors of SARS-CoV-2 cell entry (AID 1645845); further: nearly all actives have a fitted effect of over 50% in size
# Procedure, shortened: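 After a 15 min room-temperature ATPLite 1step step, luminescence reflected ATP remaining in HEK293-ACE2 cells exposed to compound for 1 h plus 48 h at 37 C, with percent activity set by cell and no-cell controls.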
# CRL-7250 = normal cell line; test: qHTS assay to identify novel small-molecules to repurpose for Merkel cell carcinoma treatment (AID 1296009; active means well fitted inhibition curve with a large enough effect; further: nearly all actives have a fitted effect of over 60% in size); details: MCC and control cell lines, CellTiter-Glo viability, 72 h; series mostly up to 92 µM
# Procedure, shortened: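 Viability readout: ATP luminescence (CellTiter-Glo) after 72 hr drug exposure at 37 degree celsius. Dose-response format was 8 points for NPC and 11 points for MIPE; data normalized to in-plate controls.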
# [9] = Confirmatory qHTS for activators (rescue) of SARS-CoV-2 Cytopathic Effect (CPE) (AID 1508606); further: potency means the concentration at half of the fitted maximal effect; nearly all actives have a fitted effect of over 70% in size
# [10] = qHTS for Inhibitors of the Functional Ribonucleoprotein Complex (vRNP) of Lymphocytic Choriomeningitis Arenaviruses (LCMV): Viability assay - alamar blue signal for LCMV Primary Screen (AID 1347085; calls by dose curve; tested in HEK293 reporter line; further: nearly all actives have a fitted effect of over 80% in size; further: potency means the concentration at half of the fitted maximal effect)
# [11] = Primary qHTS to identify inhibitors of SARS-CoV-2 cell entry (AID 1645846); details: activity change, negative = inhibition: at 57.1 µM (top of the series) unless noted; further: nearly all actives have a fitted effect of over 45% in size
# Procedure, shortened: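 Inhibition of spike-mediated entry was scored in human ACE2-transfected Expi293F cells. Particles were MLV-pseudotyped with Wuhan-Hu-1 S carrying a 19-aa C-terminal deletion; signal was luciferase after two days, scaled between spike PP and fusion-protein-free PP.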
# [12] = Confirmatory qHTS for VERO E6 Cytotoxicity Assay: Counterscreen for SARS-CoV-2 CPE Assay (AID 1508605); further: nearly all actives have a fitted effect of over 60% in size; further: potency means the concentration at half of the fitted maximal effect
structure (smiles),measurement,setting,value
COc1ccc([C@@H]2CC(=O)c3c(O)cc(O[C@@H]4O[C@H](CO[C@@H]5O[C@@H](C)[C@H](O)[C@@H](O)[C@@H]5O)[C@@H](O)[C@H](O)[C@@H]4O)cc3O2)cc1O,Potency,[1],inactive
same,Potency,[2],inactive
same,Potency,[3],inactive
same,Potency,[4],inactive
same,outcome,[5],inactive
same,Potency,[6],inactive
same,outcome,[7],inactive
same,Potency,[8],inactive
same,Potency,CRL-7250,inactive
O=c1cc(-c2cccc3c2Sc2ccccc2S3)oc(N2CCOCC2)c1,Potency,[1],inactive
same,Potency,[3],inactive
same,Potency,[9],3.55 µM (active)
same,Potency,CRL-7250,inactive
COc1cc(NC(=O)c2ccc(-c3ccc(Cl)cc3)o2)cc(OC)c1,Potency,[1],34.3 µM (active)
same,Potency,[2],15.3 µM (active)
same,Potency,[10],21.7 µM (active)
same,Potency,[8],inactive
same,"activity change, negative = inhibition",[11],-4.11%
same,Potency,CRL-7250,inactive
Nc1ncnc2c1ncn2[C@@H]1O[C@@H](CO)[C@H](O)[C@H]1O,Potency,[1],inactive
same,Potency,[2],inactive
same,Potency,[3],inactive
same,Potency,CRL-7250,inactive
COc1ccc2c(c1)c(C1=C(c3c[nH]c4ccccc34)C(=O)NC1=O)cn2CCCN(C)C,Potency,[2],0.485 µM (active)
same,Potency,CRL-7250,inactive
CN(C)C(=O)[C@H](O)[C@H](Cc1ccccc1)NC(=O)c1cc2cc(Cl)ccc2[nH]1,Potency,[1],inactive
same,Potency,[10],inactive
same,Potency,[3],inactive
same,Potency,[8],inactive
same,"activity change, negative = inhibition",[11],-8.95%
same,Potency,CRL-7250,inactive
CNC(=O)c1ccc(N2C(=S)N(c3cnc(C#N)c(C(F)(F)F)c3)C(=O)C23CCC3)cc1F,Potency,[1],21.7 µM (active)
same,Potency,[8],inactive
same,"activity change, negative = inhibition",[11],-16.7%
same,Potency,CRL-7250,inactive
C[C@](Cc1c[nH]c2ccccc12)(NC(=O)OC1C2CC3CC(C2)CC1C3)C(=O)NC[C@H](NC(=O)CCC(=O)O)c1ccccc1 (some centres undefined),Potency,[1],inactive
same,Potency,[3],inactive
same,Potency,[8],inactive
same,Potency,[11],inactive
same,Potency,CRL-7250,inactive
CC(C)(OCc1nn(Cc2ccccc2)c2ccccc12)C(=O)O,Potency,[1],inactive
same,Potency,[8],inactive
same,Potency,CRL-7250,inactive
COc1ccc2c3c1O[C@H]1C[C@@H](O)C=C[C@@]31CCN(C)C2,Potency,[4],inactive
same,outcome,[5],inactive
same,Potency,[6],inactive
same,outcome,[7],inactive
same,Potency,[8],inactive
same,Potency,[11],inactive
same,Potency,CRL-7250,inactive
C[C@@H]1O[C@@H](O[C@H]2[C@H](OC(=O)[C@]34CCC(C)(C)C[C@H]3C3=CCC5[C@@]6(C)CC[C@H](O[C@@H]7O[C@H](CO[C@@H]8OC[C@H](O)[C@H](O)[C@H]8O)[C@@H](O)[C@H](O)[C@H]7O)C(C)(C)C6CC[C@@]5(C)[C@]3(C)C[C@H]4O)OC[C@@H](O)[C@@H]2O)[C@H](O)[C@H](O[C@@H]2OC[C@](O)(CO)[C@H]2O)[C@H]1O[C@@H]1OC[C@H](O)[C@H](O[C@@H]2OC[C@@H](O)[C@H](O)[C@H]2O)[C@H]1O (some centres undefined),Potency,[12],1.91 µM (active)
same,outcome,CRL-7250,inactive [at 9.27 µM]
O=C1NC(=O)/C(=C/c2cccc(C(F)(F)F)c2)S1,Potency,[12],inactive
same,Potency,CRL-7250,inactive
CC1(C)OC(=O)C(OCC2CC2)=C1c1ccc(S(C)(=O)=O)cc1,outcome,[5],inactive
same,Potency,[6],inactive
same,outcome,[7],inactive
same,Potency,[8],inactive
same,Potency,CRL-7250,inactive
Cn1nc(C(C)(C)C)cc1C(=O)N[C@@H](Cc1cccc(Cl)c1)C(=O)NCC#N,Potency,[12],inactive
same,Potency,[9],0.224 µM (active)
same,Potency,CRL-7250,inactive
C[C@@H]1O[C@@H](O[C@H]2[C@H](OC(=O)[C@]34CCC(C)(C)C[C@H]3C3=CCC5[C@@]6(C)C[C@H](O)[C@H](O[C@@H]7O[C@H](CO)[C@@H](O)[C@H](O)[C@H]7O)[C@@](C)(CO)C6[C@H](O)C[C@@]5(C)[C@]3(C)C[C@H]4O)OC[C@H](O)[C@@H]2O)[C@H](O)[C@H](O)[C@H]1O[C@@H]1OC[C@@H](O)[C@H](O[C@H]2OC[C@](O)(CO)[C@H]2O)[C@H]1O (some centres undefined),"activity change, negative = cytotoxic",[12],-21.6% [at 3.67 µM] (inactive)
same,outcome,CRL-7250,inactive [at 9.27 µM]
COc1cc(N2CCC(C(N)=O)CC2)ccc1Nc1nc(N)c(Cl)c(Nc2ccccc2S(=O)(=O)C(C)C)n1,Potency,[2],12.2 µM (active)
same,Potency,[10],1.72 µM (active)
same,Potency,[3],0.769 µM (active)
same,Potency,CRL-7250,inactive
CCN(CC)CCOCCOC(=O)C(CC)(CC)c1ccccc1,outcome,[5],inactive
same,outcome,[7],inactive
same,Potency,[8],inactive
same,Potency,CRL-7250,inactive
Cc1onc(-c2ccccc2)c1C(=O)N[C@@H]1C(=O)N2[C@@H]1SC(C)(C)[C@@H]2C(=O)O,Potency,[4],inactive
same,outcome,[5],inactive
same,Potency,[6],inactive
same,outcome,[7],inactive
same,Potency,[8],inactive
same,"activity change, negative = inhibition",[11],-25.7%
same,Potency,CRL-7250,inactive
